Screens (PubChem)
Only some compounds are listed: those with a hit (about 6.3% of all), similar ones and a draw of the others.
tim10-1 inh = growth inhibitors of tim10-1 mutant yeast, primary screen, luminescence, uHTS. actives 2.2% (n = 330,000). inhibition, % at 20 µM. S. cerevisiae tim10-1 ts strain growth, BacTiter-Glo, 24 h;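 active = inhibition of at least 40%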;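 also: mutant grown at 25 °C; 0% = DMSO wells with yeast and 100% = wells holding no yeast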
TIM10 inh = growth inhibitors of isogenic TIM10 control yeast, primary screen, counter-screen for tim10-1 yeast inhibitor project, luminescence, uHTS; S. cerevisiae TIM10 strain growth, BacTiter-Glo luminescence, 24 h; inhibition, % at 10 µM; actives 1.4% (n = 330,000); AID 463195, 2010;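 active = inhibition of 40% or more at the single tested concentration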;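 also: wild-type TIM10 isogenic control strain grown at permissive 25 °C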
Mdm2-MdmX inh = inhibitors of human Mdm2-MdmX association, primary screen, cell-based, luminescence, split luciferase, SaOS-2, uHTS; inhibition, % at 8 µM; Protein Mdm4 (Homo sapiens) + E3 ubiquitin-protein ligase Mdm2 (Homo sapiens), …; actives 3% (n = 330,000); SaOS-2 split-luciferase Mdm2/MdmX complementation;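 active = inhibition of at least 50% at 8 µM in the primary screen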
Target sequence (O15151 whole entry, looked up): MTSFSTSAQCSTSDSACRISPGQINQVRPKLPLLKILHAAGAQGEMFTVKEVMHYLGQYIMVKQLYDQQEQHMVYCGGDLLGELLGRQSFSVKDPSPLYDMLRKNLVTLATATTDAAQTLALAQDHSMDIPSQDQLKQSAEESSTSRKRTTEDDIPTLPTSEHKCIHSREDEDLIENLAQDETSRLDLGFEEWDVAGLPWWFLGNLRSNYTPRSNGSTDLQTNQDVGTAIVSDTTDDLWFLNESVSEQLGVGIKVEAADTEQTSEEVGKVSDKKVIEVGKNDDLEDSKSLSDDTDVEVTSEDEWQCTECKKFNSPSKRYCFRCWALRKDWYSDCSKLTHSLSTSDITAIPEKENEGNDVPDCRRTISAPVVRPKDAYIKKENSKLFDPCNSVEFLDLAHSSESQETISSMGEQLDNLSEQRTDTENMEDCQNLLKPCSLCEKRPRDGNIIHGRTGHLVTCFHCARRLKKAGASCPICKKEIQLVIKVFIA
Target sequence (Q00987 whole entry, looked up): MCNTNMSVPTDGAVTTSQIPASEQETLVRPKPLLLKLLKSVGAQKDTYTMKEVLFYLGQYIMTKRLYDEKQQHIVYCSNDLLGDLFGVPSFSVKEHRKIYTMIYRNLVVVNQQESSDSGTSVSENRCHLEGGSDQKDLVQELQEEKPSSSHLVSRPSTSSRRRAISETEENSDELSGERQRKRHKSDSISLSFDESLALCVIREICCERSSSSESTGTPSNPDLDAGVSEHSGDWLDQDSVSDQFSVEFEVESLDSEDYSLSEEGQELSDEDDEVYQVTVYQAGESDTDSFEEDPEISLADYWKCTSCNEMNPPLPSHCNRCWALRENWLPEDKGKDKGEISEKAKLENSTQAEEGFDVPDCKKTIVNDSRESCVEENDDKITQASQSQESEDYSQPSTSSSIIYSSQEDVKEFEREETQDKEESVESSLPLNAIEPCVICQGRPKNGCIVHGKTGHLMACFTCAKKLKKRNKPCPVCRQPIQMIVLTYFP
MPTP inh = mitochondrial permeability transition pore inhibitors, primary screen, biochemical, isolated mouse mitochondria, absorbance | Ca2+ swelling absorbance, 30 min | inhibition, % at 10 µM | actives 1.4% (n = 360,000) | AID 602449, 2012;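 active = inhibition of 50% or more, scaled per plate between neutral and stimulator controls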;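 also: 0% = DMSO wells given calcium and 100% = 1 mM EGTA wells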
tim23-1 inh = growth inhibitors of tim23-1 mutant yeast, primary screen, luminescence, uHTS. S. cerevisiae tim23-1 growth, BacTiter-Glo luminescence, 24 h. inhibition, % at 20 µM. actives 1.3% (n = 330,000). AID 463212, 2010;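 active = growth inhibition of the mutant yeast at or above 50%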;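 also: temperature-sensitive mutant grown at 25 °C; plate controls were DMSO-treated mutant yeast for no effect and medium wells lacking yeast for full effect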
Mdm2-MdmX conf = Mdm2-MdmX complex disruptors, retested hits, confirmation, luminescence, single concentration; inhibition, % at 8 µM; Mdm2-MdmX binding, luminescent assay; AID 489028, 2010; actives 55% (n = 10,000); shares compounds with Mdm2-MdmX inh; in the data active = inhibition above about 40%
FLuc counter = full-length luciferase signal inhibition, confirmation, counter-screen for Mdm2/MdmX interaction inhibitor project, cell-based, single concentration, SaOS-2. shares compounds with Mdm2-MdmX inh. SaOS-2 full-length luciferase counterscreen, luminescence. inhibition, % at 8 µM. actives 77% (n = 6,200);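 active = mean inhibition at 8 µM reaching about 37%, which flags the compound as non-specific, limit read from the data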;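 also: p53-null SaOS-2 cells with luciferase driven by a doxycycline-inducible promoter; compound on cells about two nights before reading with doxycycline added after day one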
* = called active by the depositor; · = not tested or not shown.

SMILES	tim10-1 inh	TIM10 inh	Mdm2-MdmX inh	MPTP inh	tim23-1 inh	Mdm2-MdmX conf	FLuc counter
C/C(=N/NC(=O)c1ccc(C)s1)c1cccc(NC(=O)COc2ccc(Cl)cc2C)c1	1	2	89*	5	2	0	·
COc1cc2c(ccc3cc(OC)c(OC)c(O)c32)cc1O	20	9	74*	7	12	38	31
COCc1ccc(CN2CCC(C(=O)Nc3cccc(-c4cscn4)c3)CC2)o1	-2	-2	20	2	-15	·	·
Cc1nc2ccc(NC(=O)c3ccc4ccccc4n3)cc2s1	11	-6	-117	0	10	·	·
S=C(NCCCN1CCOCC1)N1CCN(c2nc(-c3ccc(Cl)cc3)cs2)CC1	17	30	62*	2	27	11	·
COc1ccc(-c2oc3ccc(N4CCOCC4)cc3c2C#Cc2ccc(N)cc2)cc1	22	24	30	2	23	·	·
COc1ccc(-c2csc(NC(=O)c3ccc(OCC(=O)N4CCOCC4)c(OC)c3)n2)cc1OC	32	11	58*	2	12	39	·
CN(C)CCNC(=O)c1cccc(-c2cc(NC=O)c3ncc(-c4cccc(C(F)(F)F)c4)n3c2)c1	·	·	·	-3	·	·	·
CCOC(=O)Nc1ccc2c(c1)N(C(=O)CCN(CC)CC)c1ccccc1S2=O (centres undefined)	30	-2	67*	-2	18	53*	30
COCCCNC(=O)C[C@@H]1C[C@@]2(C(=O)OC)CCCCC=C2N(CCc2ccc(OC)c(OC)c2)C1=O	·	·	·	0	·	·	·
CCOC(=O)C1CCCN(S(=O)(=O)c2ccc3c(c2)CC(C)N3C(=O)C2CC2)C1 (centres undefined)	27	27	8	-1	27	·	·
CC(C)Cn1c(N)c(C(=O)CSc2cc(Cl)ccc2Cl)c(=O)n(C)c1=O	20	-1	69*	·	4	-2	·
CC1(NC(=O)CC(c2ccccc2)(c2ccccc2)c2ccccc2)CCN(CCCc2ccccc2)C1=O (centres undefined)	23	20	76*	-2	26	23	·
CCOC(=O)c1c(NC(=O)CSc2nc3ccc(C)cc3[nH]2)sc2c1CC(C)(C)NC2(C)C	23	1	75*	2	24	48*	69*
CN(C)C(=O)c1cnc(Cc2c[nH]c3ccccc23)c(I)c1	·	·	·	0	·	·	·
COC(=O)c1ccc(N2CCN(c3ccccc3)CC2)c(NC(=O)C2CC2)c1	-8	-9	-31	4	-3	·	·
Cc1ccc(C)c(CN2CCC(CNC(=O)Nc3ccc(F)c(Cl)c3)CC2)c1	29	18	69*	2	13	33	56*
COC(=O)c1ccc2c(c1)C(C)(C)C(/C=C/c1ccc(OC)c(OC)c1OC)=[N+]2C	13	5	101*	-5	14	78*	51*
CCOC(=O)N1CCN(C(=O)c2ccc3c(Cl)c4c(nc3c2)CCCC4)CC1	12	26	-2	0	34	·	·
N#C/C(=C(/O)COC(=O)CSc1ccc2ccccc2c1)c1nc2ccccc2[nH]1	3	1	51*	0	-5	1	·
COc1cc2c(cc1NC(=O)c1cccc([N+](=O)[O-])c1)oc1ccccc12	-10	-27	71*	2	-17	15	·
CC(C)(C)OC(=O)N1CCC(C(=O)Nc2ccc(C(=O)NCc3ccccc3)cc2)CC1	·	·	·	1	·	·	·
CCC(=O)N1CCC1(C)C(=O)Nc1ccc2scnc2c1 (centres undefined)	·	·	·	0	·	·	·
Cc1cccc(NC(=S)NNC(=O)c2cccc([N+](=O)[O-])c2)c1	10	16	27	19	10	·	·
O=C1NC[C@@H](CCCCN2C[C@H](Cc3ccc(O)cc3)N(CCc3ccc(O)cc3)C(=O)C2=O)N(Cc2ccccc2)C1=O	·	·	·	2	·	·	·
SMILES	tim10-1 inh	TIM10 inh	Mdm2-MdmX inh	MPTP inh	tim23-1 inh	Mdm2-MdmX conf	FLuc counter
CN[C@H](C)C(=O)NC[C@H]1O[C@@H](n2cc(C)c(=O)[nH]c2=O)C[C@@H]1O	·	·	·	-2	·	·	·
CCN(CC)CCNc1cc(C)nc2c1C(=O)C(=O)C=C2N1CCCCC1	7	-1	65*	3	8	67*	29
Fc1ccc(OCCOCCN2CCCC2)cc1	-10	7	-1	2	1	·	·
Cc1sc(N=Nc2ccc(N(C)C)cc2)[n+]([O-])c1C	·	·	·	10	·	·	·
COc1ccc(C(=O)N/N=C/c2ccccc2OC(=O)c2ccccc2)cc1	20	33	53*	-1	28	41*	112*
N#CC1=C(N)NC(SCC(=O)c2ccc(Cl)cc2)=C(C#N)C12CCCC2	28	16	13	30	17	·	·
CCOc1ccc(Br)cc1C1C(C(=O)OC)=C(N)Oc2cc(N(C)C)ccc21 (centres undefined)	-1	14	80*	3	5	55*	55*
O=C1c2ccccc2C(c2nnnn2-c2ccc3c(c2)OCCO3)N1CCCn1ccnc1 (centres undefined)	·	·	·	-1	·	·	·
COC(=O)COc1ccc(/C=N/NC(=O)c2ccc(N(Cc3ccccc3)S(C)(=O)=O)cc2)cc1	-2	-3	61*	-12	-14	22	·
Cc1cccc(-c2ccc([N+](=O)[O-])cc2CN2CCN(c3ncc(Cc4ccccc4)cn3)CC2)c1	·	·	·	9	·	·	·
Cc1ccc(C(=O)NCC2(c3ccccc3)CCCC2)cc1	14	16	-9	1	18	·	·
N/C(=N\OC(=O)CN1C(=O)c2ccccc2C1=O)c1ccc(Br)cc1	22	22	-10	-2	17	·	·
Cc1cc(C(=O)c2ccc(C(C)(C)C)cc2)c(NC(=O)CCl)s1	32	7	78*	4	21	-5	·
O=CNc1cc(-c2ccoc2)cn2c(-c3ccc(F)cc3)cnc12	·	·	·	0	·	·	·
COc1cccc(CN2CCC2(C)C(=O)Nc2cccc(Oc3ccccc3)c2)c1OC (centres undefined)	·	·	·	1	·	·	·
